According to PubChem BioAssay AID624273 (Broad Institute, 2012):
The whole screen tested about 1,000 compounds, of which about 230 (23%) were called active. Another 1% or so got no clear call; they are omitted. The rule behind the calls is not given here. This is one part of the list. Entries with a potency or affinity are not part of this list.

Each molecule was assayed against Long-chain-fatty-acid--AMP ligase FadD28 (Mycobacterium tuberculosis (strain ATCC 25618 / H37Rv)) (UniProt P9WQ59) (assay: inhibitors of FadD28 bisubstrate probe binding, dose response, biochemical, fluorescence polarization, cherry-pick (AID 624273)). Conditions: series mostly up to 50 µM; activity change, negative = inhibition: at the top concentration.
Chain of Long-chain-fatty-acid--AMP ligase FadD28 (Mycobacterium tuberculosis (strain ATCC 25618 / H37Rv)) (P9WQ59 whole entry, looked up): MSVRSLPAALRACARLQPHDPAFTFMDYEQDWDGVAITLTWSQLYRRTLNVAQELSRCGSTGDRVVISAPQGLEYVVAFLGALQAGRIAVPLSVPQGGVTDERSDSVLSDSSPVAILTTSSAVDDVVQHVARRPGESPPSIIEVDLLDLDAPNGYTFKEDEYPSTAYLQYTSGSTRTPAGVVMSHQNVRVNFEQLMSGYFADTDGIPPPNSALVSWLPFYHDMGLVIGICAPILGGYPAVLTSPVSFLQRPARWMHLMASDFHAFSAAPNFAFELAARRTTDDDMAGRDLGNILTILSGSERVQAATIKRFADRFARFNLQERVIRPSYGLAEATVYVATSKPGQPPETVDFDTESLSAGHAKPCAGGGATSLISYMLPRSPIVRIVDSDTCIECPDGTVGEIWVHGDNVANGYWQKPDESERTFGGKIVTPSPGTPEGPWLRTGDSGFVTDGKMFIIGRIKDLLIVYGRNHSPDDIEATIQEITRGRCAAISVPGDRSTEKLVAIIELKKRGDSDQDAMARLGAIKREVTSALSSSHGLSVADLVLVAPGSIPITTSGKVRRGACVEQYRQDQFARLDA

| SMILES | activity change, negative = inhibition |
| --- | --- |
| O=C(NCC(c1cccs1)N1CCOCC1)c1cc2ccccc2oc1=O (stereo unspecified) | -4.79% (inactive) |
| O=c1c2c3c(sc2nc2n1CCC2)CCCC3 | -5.38% (inactive) |
| CCc1cccc2c(C(=O)CN3C(=O)NC(C)(c4cccc5ccccc45)C3=O)c[nH]c12 (stereo unspecified) | -14.2% (inactive) |
| CC(C)C(NC(=O)c1ccc2c(c1)OCO2)C(=O)N/N=C/c1cccs1 (stereo unspecified) | -4.73% (inactive) |
| NC(Cc1ccc(C(F)(F)F)cc1)c1csc(NC(=O)Nc2ccccc2)n1 (stereo unspecified) | -13.6% (inactive) |
| CCN=c1scc(-c2ccco2)n1/N=C/c1ccc(OC)c(O)c1 | -1.88% (inactive) |
| CN=c1scc(-c2ccco2)n1/N=C/c1ccc(O)c(O)c1 | -3.77% (inactive) |
| Oc1ccc(/C=N/N(Cc2ccccc2)c2ccccc2)c(O)c1O | -9.42% (inactive) |
| Oc1ccccc1/C=N/n1c2ccccc2c2ccccc21 | -3.98% (inactive) |
| CCOC(=O)c1c(-c2ccc(C)s2)csc1NC(=O)c1cccs1 | -5.93% (inactive) |
| CCOc1ccccc1NC(=O)CSc1nnc(-c2ccncc2)o1 | -7.28% (inactive) |
| CCOc1ccc(C(=O)Nc2cc(-c3nc4ccccc4[nH]3)ccc2C)cc1[N+](=O)[O-] | -2.24% (inactive) |
| CC(C)NCC(=O)Nc1c2c(nc3ccccc13)CCC2 | 2.17% (inactive) |
| O=c1[nH]nc(-c2ccccc2)cc1-c1ccccc1 | -2.33% (inactive) |
| COc1ccccc1CN1CCCC(C(=O)N2CCCCC2)C1 (stereo unspecified) | -3.04% (inactive) |
| COc1cccc(/C=N/Nc2nc(C)cc(=O)[nH]2)c1OC | -8.26% (inactive) |
| CCOC(=O)C1=C(C)NC(C)=C(C(=O)OCC)C1c1sccc1C | -4.22% (inactive) |
| COc1cccc(CN(C)C(=S)Nc2ccc(C)c(C)c2)c1 | -8.65% (inactive) |
| CCOc1ccc(-n2c(=O)c3sccc3n(CC(=O)Nc3cccc(OC)c3)c2=O)cc1 | -5.66% (inactive) |
| Nc1ccc(NC(=O)NC2CCCCC2)cc1[N+](=O)[O-] | -4.53% (inactive) |
| O=C(Nc1cccc(F)c1)NC1CCCCCCC1 | -9.32% (inactive) |
| N=c1n(Cc2ccccc2)c2ccccc2n1CC(O)c1ccco1 (stereo unspecified) | -1.34% (inactive) |
| CC(=O)Nc1ccc(OC(F)(F)C(F)F)c(NC(C)=O)c1 | -0.083% (inactive) |
| CCn1ncc(NC(=S)NCCc2ccccc2)c1C(N)=O | -2.3% (inactive) |
| CC(C)CC(=O)Nc1nnc(S(=O)(=O)N(C)c2ccc(Cl)cc2)s1 | -4.92% (inactive) |
| COc1ccc(/C=N/n2c(SC)nnc(C(C)(C)C)c2=O)cc1OC | -5.2% (inactive) |

| SMILES | activity change, negative = inhibition |
| --- | --- |
| COc1ccc(/C=N/NC(=O)CN(C2=NS(=O)(=O)c3ccccc32)c2ccccc2)cc1OC | 0.459% (inactive) |
| c1ccc(-c2nnc(N3CCCC3)nc2-c2ccccc2)cc1 | -12.7% (inactive) |
| CC(O)(c1cccnc1)c1nc(-c2cccc(C(F)(F)F)c2)cs1 (stereo unspecified) | 0.004% (inactive) |
| Cc1ccc(C(=O)OCC(=O)c2ccc(Br)cc2)cc1S(=O)(=O)N1CCOCC1 | -11.9% (inactive) |
| O=C(NCCc1c[nH]c2ccccc12)/C(=C/c1ccco1)NC(=O)c1ccco1 | -0.53% (inactive) |
| COc1ccc(CCNC(=O)c2ccc(Cl)c(S(=O)(=O)N(C)c3ccccc3)c2)cc1 | -12.1% (inactive) |
| COc1ccc(CC(=O)Nc2nnc(SCc3ccccc3)s2)cc1S(=O)(=O)N1CCOCC1 | -13% (inactive) |
| O=C(COC(=O)c1ccc(Cl)c(S(=O)(=O)N2CCCCCC2)c1)Nc1ccccc1 | -0.876% (inactive) |
| CCN(CC)S(=O)(=O)c1cccc(C(=O)NCCCN2CCOCC2)c1 | 0.631% (inactive) |
| Cc1oc(/C=N/NS(=O)(=O)c2ccccc2)cc1Br | -12.7% (inactive) |
| Cc1sc(-n2c(C)cc(/C=C3\SC(=S)NC3=O)c2C)c(C#N)c1C | -17.2% (inactive) |
| O=C1C2ON(c3ccccc3)C(c3ccccn3)C2C(=O)N1c1ccc(Br)cc1 (stereo unspecified) | -17% (inactive) |
| Cn1nnnc1NCc1cccc(Cl)c1 | -1.85% (inactive) |
| Cc1nnc(NC(=O)c2sc3nc(-c4cccs4)cc(C(F)(F)F)c3c2N)s1 | -3.55% (inactive) |
| COc1ccccc1NC(=O)CSCC(=O)N1c2ccccc2CCc2ccccc21 | 3.81% (inactive) |
| O=C(Cn1cnc2c(oc3nc4c(cc32)CCCC4)c1=O)Nc1cccc(Cl)c1 | -19.7% (inactive) |
| N#Cc1ccccc1NC(=O)c1cc(=O)c2ccccc2o1 | -1.27% (inactive) |
| NC(Cc1ccc(Cl)cc1)c1csc(NC(=O)Nc2ccccc2)n1 (stereo unspecified) | 17.3% (inactive) |
| Nc1ccc(C(CC(=O)O)n2cccc2)cc1 (stereo unspecified) | -9.59% (inactive) |
| Cc1ccc(Cn2nnc3c(=O)[nH]c(C4CCN(S(=O)(=O)Cc5ccccc5)CC4)nc32)cc1 | -2.02% (inactive) |
| COc1cc(/C=C2/C(=O)NN(c3cccc(Cl)c3)C2=O)cc(OC)c1O | -11.7% (inactive) |
| COc1cc(/C=C2/C(=O)NN(c3ccc(Cl)cc3)C2=O)ccc1OC(=O)c1ccco1 | -6.33% (inactive) |
| Cc1ccc(OCC(=O)NCCS(=O)(=O)N2CCN(c3ccccc3)CC2)cc1 | -4.58% (inactive) |
| COc1ccc(S(=O)(=O)N2CCCCC2)cc1NC(=O)CN1CCN(C(C)=O)CC1 | -3.48% (inactive) |
| CCC(=O)c1ccc(OCC(=O)Nc2cccc(S(=O)(=O)N3CCCCCC3)c2)cc1 | -10.1% (inactive) |
